Screens deposited in PubChem by several laboratories.
Most compounds without a hit are left out; they make up all but 3.4% or so of the library.
Gli-Sufu block – antagonists of Gli-Sufu signaling | Sufu-KO-LIGHT fibroblasts, Gli luciferase reporter luminescence | inhibition, % at 5 µM | 340,000 tested, 0.74% active | AID 588413;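 active = inhibition above about 55%, limit read from the data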;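 note: 0% = DMSO-treated cells and 100% = wells with medium but no cells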
SMARCA2 act – increases SMARCA2 function in MMTV reporter cells; MG213 cells, MMTV-luciferase reporter, dexamethasone, overnight; activation, % at 9.1 µM; 370,000 tested, 1% active; in the data active = activation above about 7.8%;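 note: 0% = vehicle wells and 100% = reference activator wells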
GalR3 antagonist – human GalR3 antagonism. 360,000 tested, 0.44% active. HEK293 GalR3-CNG cAMP membrane potential fluorescence; galR3 body fused to GalR1 C-terminus. inhibition, % at 3 µM;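 active = inhibition above the screen-wide average plus 3 SD, cut at about 13% in these data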;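 note: forskolin and galanin both at EC90 stimulate the cells; cAMP rise reported by CNG channel membrane potential dye signal; 0% = forskolin plus galanin with DMSO and 100% = forskolin alone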
Target sequence (O60755 1-299 limits assumed): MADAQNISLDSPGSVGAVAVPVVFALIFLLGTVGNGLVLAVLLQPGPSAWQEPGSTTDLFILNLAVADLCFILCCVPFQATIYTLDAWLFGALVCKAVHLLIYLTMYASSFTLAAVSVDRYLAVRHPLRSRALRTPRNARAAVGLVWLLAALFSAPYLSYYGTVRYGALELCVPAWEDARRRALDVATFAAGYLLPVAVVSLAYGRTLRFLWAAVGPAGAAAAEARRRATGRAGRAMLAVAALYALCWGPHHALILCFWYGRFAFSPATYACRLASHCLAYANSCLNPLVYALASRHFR
COUP-TFII inh – inhibitors of human COUP-TFII (NR2F2). HEK293T NGFI-A luciferase reporter, luminescence. inhibition, % at 8.6 µM. 370,000 tested, 0.7% active. AID 686940. P24468;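 active = inhibition above a per-plate cutoff, mean inhibition of test wells between control levels plus 3 SD, cut at about 38% in these data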;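 note: cells cotransfected with COUP-TFII expression vector driving the NGFI-A reporter; 0% = median of COUP-TF2 test wells and 100% = reporter-only cells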
FXN GAA850 act – activators of GAA850 frataxin (FXN) promoter; HEK293 lucGAA850 FXN promoter luciferase reporter, 24 h; percent of 10 µM SAHA response; activation, % at 6 µM; 360,000 tested, 0.56% active;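 active = activation above the average of all compounds screened plus 3 SD, cutoff fixed separately per campaign, cut at about 7.5% in these data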;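 note: 0% = DMSO wells and 100% = 10 µM SAHA wells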
H9c2 protect – protects H9c2 cardiomyocytes from peroxide injury. H2O2 injury protection, ATPLite, 2 h. protection from H2O2 cell death, % at 20 µM. 360,000 tested, 0.63% active;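 active = compounds giving at least 50% protection of heart cells from peroxide-induced death in the single-dose screen, raw or plate-pattern-corrected value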;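 note: 0% = DMSO wells with peroxide and 100% = DMSO wells without peroxide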
Gli-Sufu confirm – Gli-SUFU antagonism confirmation, single concentration; inhibition, % at 5 µM; shares compounds with Gli-Sufu block; AID 602428; 2,500 tested, 40% active; Sufu-KO-LIGHT cells, Gli luciferase reporter, luminescence;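 active = mean inhibition at 5 µM reaching about 45%, limit read from the data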;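 note: plate controls were DMSO-treated cells for no effect and wells lacking cells for full effect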
Gli cytotox – cytotoxic in Gli-SUFU antagonist counter-screen | shares compounds with Gli-Sufu block | Sufu-KO-LIGHT cells cytotoxicity, ATP luminescence | cytotoxicity, % at 5 µM | 2,500 tested, 32% active;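 active = mean cytotoxicity at 5 µM above about 25%, limit read from the data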;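 note: cells exposed to compound overnight for roughly 16 to 18 hours; plate controls were DMSO wells with cells for no effect and medium without cells for full effect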
Wnt3a cs – counter-screen for Gli-SUFU antagonists: Wnt3a reporter inhibition; inhibition, % at 6.25 µM; 2,500 tested, 20% active; Wnt-LIGHT cells, Wnt3a-driven luciferase reporter, luminescence; shares compounds with Gli-Sufu block;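 active = mean inhibition above about 25%, limit read from the data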
Active calls of the source: *; nt = no result shown.

SMILES	Gli-Sufu block	SMARCA2 act	GalR3 antagonist	COUP-TFII inh	FXN GAA850 act	H9c2 protect	Gli-Sufu confirm	Gli cytotox	Wnt3a cs
Cc1ccc(C(C)C)c(OCCn2c(=O)oc3ccccc32)c1	96*	0	-6	11	2	-18	20	-4	4
COC(=O)Nc1cc(C)nc2ccccc12	-4	-1	-1	-3	0	4	nt	nt	nt
O=c1ncccn1C1OC(CO)C(O)C1O (centres undefined)	nt	-3	-9	8	nt	2	nt	nt	nt
O=C(Cn1c(=O)c2cccn2c2cccnc21)NCCCN1CCN(c2ccccc2)CC1	nt	nt	nt	-17	nt	nt	nt	nt	nt
COc1ccc(C2C(C(=O)Nc3ccc(C)c(C)c3)CCC(=O)N2c2ccc(OC)cc2)cc1 (centres undefined)	nt	-6	nt	13	nt	nt	nt	nt	nt
CCOC(=O)c1c(NC(=O)C(=O)N/N=C/c2ccccc2O)sc2c1CCCCC2	70*	0	1	3	-3	46	75*	17	20
CCOc1cc(CNCCSc2nnnn2C)cc(Br)c1OCc1ccccc1F	11	-4	-9	15	1	-20	nt	nt	nt
O=S(=O)(c1ccc2c(c1)nc(COc1ccc(Cl)cc1)n2CC1CCCO1)N1CCOCC1 (centres undefined)	60*	-4	-2	0	2	-7	45*	9	33*
Cc1onc(-c2c(F)cccc2Cl)c1C(=O)Nc1ccc(Cl)c(S(=O)(=O)N(C)C)c1	58*	1	-7	-4	1	5	16	13	-21
O=C(c1ccc2c(c1)OCCO2)N1CCCCC1	5	0	0	4	2	8	nt	nt	nt
Cc1ccc(S(=O)(=O)N2CCN(C(=O)c3ccc(S(=O)(=O)N4CCCC4)cc3)CC2)cc1	57*	1	-10	5	1	-2	43	22	-13
CC[C@]12c3[nH]c4ccc(Cl)cc4c3CCN1C(=O)[C@@H](CC(=O)NCC13CC4CC(CC(C4)C1)C3)C[C@@H]2C(=O)N1CCN(C(=O)c2ccco2)CC1	7	-4	-3	9	-2	-11	nt	nt	nt
CC1(C)CC(=O)C2=C(C1)Nc1ccccc1NC2c1cccs1 (centres undefined)	58*	6	-3	8	-3	1	21	8	-1
O=C(Nc1ccc2nc(-c3cccs3)[nH]c2c1)c1cccs1	-18	5	2	-26	3	-16	nt	nt	nt
CCc1nc(CN2CCCC(C(=O)c3ccc4c5c(cccc35)CC4)C2)c(C)[nH]1 (centres undefined)	52	-4	-7	28	-1	-9	15	6	-44
CC(C)c1nc2sc3c(NCc4ccccc4)ncnc3c2c2c1COC(C)(C)C2	12	0	-1	6	1	-13	nt	nt	nt
Cc1ccc(Nc2nc(N3CCOCC3)c3ccccc3n2)cc1	1	-1	-5	7	2	-27	nt	nt	nt
COCCn1ccc2c(OCC(=O)Nc3cc(OC)ccc3OC)cccc2c1=O	5	2	-3	1	5	36	nt	nt	nt
COc1cc(CNCc2cc(OC)ccc2OC)cc(OC)c1	57*	-4	-2	1	-2	-8	14	10	-2
O=C(O)/C=C/C(=O)Nc1ccc(Cl)c(C(=O)O)c1	-3	-1	-4	-2	1	1	nt	nt	nt
Cc1cc(/C=C(\C#N)C(=O)NCC2CCCO2)c(C)n1-c1ccc(Cl)cc1 (centres undefined)	-60	6	-3	-33	7	-9	nt	nt	nt
COc1ccccc1Nc1nc(N)nc(-c2oc3ccccc3c2C)n1	-9	-2	-2	3	2	4	nt	nt	nt
Cc1ccnc(NC(=O)c2cccc(NC(=O)Cc3ccccc3)c2)c1	95*	-2	-9	6	-1	-1	3	25*	-16
Cc1[nH]c(C)c(S(=O)(=O)NCc2ccccc2Cl)c1C(=O)N1CCCC1	58*	-3	-4	-4	1	-1	15	7	-2
COC(=O)c1[nH]c2cc(OC)ccc2c1NC(=O)CN1CCC(C(N)=O)(N2CCCCC2)CC1	75*	-1	-1	-25	2	-4	24	7	-1
SMILES	Gli-Sufu block	SMARCA2 act	GalR3 antagonist	COUP-TFII inh	FXN GAA850 act	H9c2 protect	Gli-Sufu confirm	Gli cytotox	Wnt3a cs
Cc1cccc(C(=O)NC2CCN(C(=O)Nc3ccccc3C)CC2)c1	67*	-1	-6	5	0	-4	24	0	4
CC(C)c1nnc(NC(=O)CC(=O)Nc2ccccc2C(=O)O)s1	52	2	4	-12	0	9	44	-5	48*
CCOc1ccc(N(CC(=O)Nc2ccccc2OC)S(=O)(=O)c2ccccc2)cc1	54	-3	-6	-32	-2	-2	47*	60*	-30
COc1ccc(CN2CCC(C(=O)Nc3ccc(Oc4cccnc4)cc3)CC2)c(C)c1C	60*	-4	-2	34	-3	-8	38	4	2
CCCCCCCOc1ccc(OC(=O)c2cccnc2)cc1	74*	-2	0	13	0	-10	60*	20	-8
Clc1ccc(SCCOCCN2CCCCC2)cc1	79*	0	1	-26	2	-2	28	13	-26
Cc1ccc(-c2nnc(Nc3ccccc3)c3ccccc23)cc1S(=O)(=O)NCC1CCCO1 (centres undefined)	5	-4	0	-7	-3	29	nt	nt	nt
Cc1cc(N2CCC(C)CC2)nc(NCc2ccccc2)n1	52	-4	-8	15	-1	-22	22	31*	-17
CCOc1ccc(N(CC(=O)Nc2ccccc2OCC)S(=O)(=O)c2c(C)noc2C)cc1	53	-4	-3	-26	-2	1	63*	52*	47*
COc1ccc(C(CNC(=O)c2cc(S(=O)(=O)N3CCN(c4ccccc4)CC3)ccc2Cl)N(C)C)cc1 (centres undefined)	68*	-1	-8	29	-5	-6	21	13	-43
CC(C)N1CCC(C)(C(=O)Nc2cc(-c3ccccc3)nn2C)C1 (centres undefined)	nt	-2	-8	6	-1	2	nt	nt	nt
O=C(CN1CCOc2ccccc21)N1CCN(c2cccc(Cl)c2)CC1	61*	0	-1	-2	-1	-5	20	10	-17
COC(=O)[C@]12C[C@H](CC(=O)NCCCN3CCCC3=O)C(=O)N(Cc3ccco3)C1=C[C@H](C1CCCC1)O[C@@H]2C	nt	-1	nt	8	nt	nt	nt	nt	nt
